# In all, about 33,000 sequences were measured (“E-score (-0.5 to 0.5)”: median about -0.036, highest 2% from about 0.37 on). The sample holds the highest values, similar sequences and a random draw of the others, so the mix is not that of the screen.
# Target: T1, Yer064c (UniProt P40041)
# T1 sequence: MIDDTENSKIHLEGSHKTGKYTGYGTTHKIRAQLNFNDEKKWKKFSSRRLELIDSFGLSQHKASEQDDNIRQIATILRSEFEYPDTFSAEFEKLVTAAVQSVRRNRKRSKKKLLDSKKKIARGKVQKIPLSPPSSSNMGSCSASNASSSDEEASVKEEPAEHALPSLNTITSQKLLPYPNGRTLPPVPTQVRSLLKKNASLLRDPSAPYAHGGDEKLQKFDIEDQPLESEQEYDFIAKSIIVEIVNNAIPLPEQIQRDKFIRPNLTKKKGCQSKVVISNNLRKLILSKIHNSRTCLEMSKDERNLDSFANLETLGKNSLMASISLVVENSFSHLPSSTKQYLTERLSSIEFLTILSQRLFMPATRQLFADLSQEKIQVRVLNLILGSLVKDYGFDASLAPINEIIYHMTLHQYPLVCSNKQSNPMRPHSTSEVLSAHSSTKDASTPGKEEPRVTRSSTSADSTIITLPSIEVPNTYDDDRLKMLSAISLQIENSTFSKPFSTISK
# Assay: PBM E-score (8-mer binding enrichment) (E-score (-0.5 to 0.5)); higher = stronger / more preferred TF binding
# Details: protein concentration: 200 nM; construct: GST-full length
# Description: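 Universal 'all 10-mer' protein binding microarrays (Agilent AMADID 015681) probed with GST-tagged S. cerevisiae TFs (full-length or DBD) made by in vitro transcription/translation (PURExpress), about 100-200 nM. Bound TF was detected with fluorescent anti-GST. Each ungapped 8-mer (which stands for itself and its reverse complement) is scored by the PBM enrichment score (E-score), a modified Wilcoxon-Mann-Whitney statistic from -0.5 to +0.5, computed with the Universal PBM Analysis Suite. Scale: above 0.35 generally sequence-specific binding.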
row,Sequence,PBM E-score
1,AGGTAGGC,-0.231
2,CCCGACTA,0.314
3,ACTACTCA,0.344
4,GCTGACAA,0.00774
5,GACCCTGC,-0.262
6,ATGAAATA,-0.0533
7,AAAGACTG,0.157
8,ATGATTGA,0.423
9,CTATCCGC,0.00533
10,CAGTCATC,0.467
11,GCGTAGAC,-0.0194
12,ATACTCTC,0.00838
13,AAATAGTG,0.062
14,CACGTGTA,-0.0349
15,GTCATGAA,0.308
16,ACGACTGG,0.148
17,AGACTCCC,0.32
18,ATGTCATC,-0.179
19,ATCGCAGA,0.0583
20,ACCTCCCT,-0.107
21,CATTAGAC,0.0825
22,GACTCATA,0.477
23,ACTCATAG,0.385
24,CACTGTGG,-0.177
25,ATTGACTA,0.428

row,Sequence,PBM E-score
1,GAGATGAC,0.367
2,ACATGACG,-0.00033
3,AGGGCGAC,-0.0248
4,CAAAGTCG,0.167
5,AGACCAGG,-0.166
6,CCAGAGTA,-0.0992
7,GAGGACAC,-0.221
8,AGTGACAA,0.0598
9,GCGATCCA,-0.145
10,ACCCTAGA,-0.0589
11,CGGTCACA,-0.132
12,ACGAATCA,0.404
13,CGTGATAC,-0.131
14,GAGAACGA,-0.0613
15,AGCCCCCT,-0.382
16,CGATGTCA,-0.0638
17,GGGACTTA,-0.0167
18,TAAAGTTA,0.106
19,CCGTTCGA,0.0719
20,AGTCGTCC,0.364
21,AGACTCCA,0.323
22,GACCTGTA,-0.193
23,CCTATGAC,0.235
24,CGTCAGGA,-0.0376
25,ATCGACAG,-0.109

row,Sequence,PBM E-score
1,AATAATCA,0.382
2,AGTAAGTC,0.354
3,ACCAGTCT,0.0632
4,AACTAGTC,0.355
5,AATCATGT,0.453
6,TCGACGAA,-0.00207
7,AAATCACA,0.219
8,GAACTGAC,-0.0132
9,TATTTGCA,0.0422
10,CATAATCC,-0.0164
11,CTCACTCC,0.0635
12,AAGTGCAG,0.0456
13,ACAGAGTC,0.37
14,CTCAGTCA,0.436
15,AGTCGCAG,0.367
16,AGGATAGG,-0.0969
17,CATGATGA,0.261
18,AAGTTGTA,-0.0146
19,GCGACTAC,0.391
20,AGACAGCC,-0.181
21,GACTAGTA,0.391
22,CGGACTGA,0.178
23,ACGGCCTC,-0.163
24,GGTCGTCA,0.00372
25,GCTACGAA,-0.0422

row,Sequence,PBM E-score
1,TACTACGA,0.181
2,GTTCAGAA,0.00278
3,ATTGACAA,0.0616
4,CACTCTAC,0.0903
5,ACCCTCAC,-0.132
6,AATCATAC,0.451
7,GGTCAGGA,-0.138
8,CTGACTTC,0.392
9,AACGACTA,0.393
10,CCGAGTCG,0.261
11,TGACTGCA,0.404
12,CAAGTCAG,0.306
13,CGTCATCA,-0.004
14,GCAAGTCA,0.361
15,AGTAGTCG,0.381
16,AGACCAAA,0.0161
17,GAGCCATA,0.366
18,AAAGCTTA,-0.0514
19,GCCAAAAA,0.0564
20,ATTGGATC,-0.0186
21,AAGAGCGC,0.0664
22,GAGAGTAA,0.0863
23,AGCAACTG,-0.155
24,GAGACTAC,0.36
25,CGTGACAA,-0.253

row,Sequence,PBM E-score
1,AATAGCTA,-0.0209
2,CCCAGCTA,-0.0347
3,ACTCATCC,0.455
4,AATCAAGG,0.245
5,GACTAGTC,0.408
6,CAATTGCG,-0.0914
7,CAATCATG,0.369
8,AAGGAGTA,0.0121
9,AACGAGTT,0.0273
10,CCTGAGTA,0.234
11,AATGATTA,0.449
12,ACTCATCA,0.412
13,AATGAATG,-0.0293
14,ACGACTAG,0.359
15,ATTCATTG,0.214
16,CAGACGAC,0.137
17,GAGAATCC,-0.141
18,GATCACAC,0.178
19,GCGGAACA,0.0307
20,CATTTGGA,0.0626
21,CTACTGAC,0.177
22,GGGCAAGA,-0.0907
23,AGATAGTA,0.177
24,GTTGACTA,0.457
25,AAGTCACA,0.414

row,Sequence,PBM E-score
1,CGAAATCA,0.309
2,CAACGTGC,-0.137
3,AGCTTTCA,-0.0821
4,CAACTAAC,0.132
5,ACTCATTA,0.372
6,CAGTCAAA,0.254
7,ACGACTGA,0.321
8,CAGGAGTC,0.394
9,CCCCACCC,-0.0582
10,ATGTCTCG,0.17
11,GGTACTCA,0.381
12,GAGGTAAA,0.122
13,AACGACTG,0.133
14,ACTGAGTA,0.28
15,CGACTCAG,0.45
16,GGCAATCA,0.283
17,ATTCTCTA,0.0286
18,ATGGATGG,-0.0396
19,ACGATACT,-0.155
20,GAGTCTGC,0.312
21,CGGTAGAG,-0.118
22,CTCATGAG,0.3
23,TAATGCTA,0.15
24,GATAATAA,-0.0817
25,CAACTCAC,0.224

row,Sequence,PBM E-score
1,GAGTCTCC,0.419
2,CTTCATAC,-0.00264
3,ACATCATA,0.107
4,ATCCGGAC,-0.228
5,ACTCATCT,0.401
6,GACTCCGC,0.406
7,CACTCCTA,-0.0701
8,ATAGAGTA,0.134
9,AACTCGCA,0.0388
10,CGATAGAC,0.00233
11,GGAACTGA,-0.00126
12,CTAAACTA,0.0923
13,AGTCACAC,0.477
14,AGCTAAGG,-0.317
15,AGGGAGTC,0.44
16,AATTGACT,0.391
17,CATCACTC,0.0183
18,CTTACTCC,0.128
19,GAGAGTCA,0.481
20,CGTCGTGA,0.0738
21,AGTAATCA,0.415
22,AAGGACTC,0.39
23,CGTCTTTC,-0.108
24,AATGACCG,-0.203
25,CGGTTCAG,-0.212

row,Sequence,PBM E-score
1,GGTGACCA,0.0718
2,AGCGCTGG,0.0943
3,CACCTAGG,0.0188
4,TGAGGAAA,-0.0935
5,CGCGACTC,0.438
6,ACCTCCTA,-0.134
7,CGAGTCCG,0.272
8,AGACTATG,0.319
9,ATAGTCGC,0.389
10,CAACAGGG,-0.202
11,ACCCTGAC,0.158
12,CGAGCAGA,-0.0955
13,ATCAACTA,0.23
14,AAGACTGG,0.1
15,CCCGCATA,-0.019
16,AGTGACTC,0.486
17,CAATGGTC,0.183
18,AGATTTAA,0.2
19,ACAATGCT,-0.0617
20,AAATCATT,0.359
21,CAGATTCA,0.157
22,TCGAATAA,-0.00971
23,GGTCGCTA,-0.197
24,ACCTCGGC,-0.153
25,CTTGTGAC,0.222

row,Sequence,PBM E-score
1,CCTTTACC,-0.149
2,GATCACGA,0.0675
3,ATGAGTAG,0.308
4,CTGTAGTA,0.13
5,ACGTGACG,-0.176
6,ACTGATTC,0.319
7,GCTAATCC,-0.145
8,CCAGTCGC,-0.0128
9,AACCAGTC,0.171
10,GTTGTCGA,-0.158
11,ATGATACA,0.246
12,CTTGACCA,0.0717
13,TGAATCAA,0.419
14,CGCGAGTA,0.0526
15,AAGTCTCC,0.107
16,CAACTCCC,-0.15
17,GATGCTCC,-0.345
18,TCTCCCCA,-0.153
19,CCCGCTGC,-0.00295
20,CAGCAAGA,-0.11
21,AAGCGACT,0.369

# Reference: the supplement of paper PMC3334620
